Measurements as given in PubChem BioAssay (NCATS).
Inconclusive results are not listed. Unless noted, calls follow the shape of the dose curve; as a rule, active = well fitted curve in either direction with a large enough effect (not every such curve was filed as active); inconclusive = small, poorly fitted or top-dose-only effect, or another doubt; inactive = flat fitted curve, though single readings scatter.

Key:
[1] = AP1 Signaling Pathway (AID 357); settings: ME-180 AP-1-bla reporter, EGF-induced, beta-lactamase ratio, 5 h; at 17.2 µM (top of the series) unless noted;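 also: ME-180 reporter cells stimulated with EGF at its EC50 level; % is scaled to controls: 0 for no effect and ±100 for the full control effect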
In short: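 In this screen, ME-180 cells in Opti-MEM with 0.5% dialyzed FBS received EC50 EGF and compound titrations for 5 h. AP-1 reporter beta-lactamase was detected via CCF4 ratio, giving AC50 for positive and negative modulators.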

[2] = NFAT Signaling Pathway (AID 444); settings: Jurkat NFAT-bla M1, carbachol, beta-lactamase ratio, 5 h; at 17.2 µM (top of the series) unless noted;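 also: carbachol stimulus at about its EC50 of 1 µM final; % is scaled to controls: 0 for no effect and ±100 for the full control effect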
In short: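 Jurkat cells with NFAT-driven β-lactamase reporter and co-expressed M1 receptor, stimulated with carbachol (final 1 uM, ~EC50), compound titration, 5 h at 37 °C. CCF4 loaded 1 h at RT; 460/530 nm ratio gave %activity and AC50.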

[3] = Stat Signaling Pathway (AID 446); settings: ME-180 SIE beta-lactamase reporter, IL-6 stimulated, 5 h; at 17.2 µM (top of the series) unless noted;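 also: ME-180 cervical cancer cells given 40 pM IL-6 alongside compound; SIE-controlled beta-lactamase reporter measured as 460/530 nm FRET emission ratio; % is scaled to controls: 0 for no effect and ±100 for the full control effect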
In short: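 ME-180 SIE-bla cells; overnight plating; cpd + IL-6 40 pM, 5 h, 37 C; LiveBLAzer 2.5 h RT; 460/530 nm emission ratio. Normalized to 300 pM IL-6 and 125 nM JAK inhibitor controls.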

[4] = target: Glucocorticoid receptor (Homo sapiens) (UniProt P04150); assay: GR-GFP Redistribution (AID 450;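 active = compounds whose dose series gives a full or clear partial fitted curve of increased nuclear translocation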; also: potency is read from the fitted curve at half-maximal effect)
Glucocorticoid receptor (Homo sapiens), sequence (P04150 whole entry, looked up): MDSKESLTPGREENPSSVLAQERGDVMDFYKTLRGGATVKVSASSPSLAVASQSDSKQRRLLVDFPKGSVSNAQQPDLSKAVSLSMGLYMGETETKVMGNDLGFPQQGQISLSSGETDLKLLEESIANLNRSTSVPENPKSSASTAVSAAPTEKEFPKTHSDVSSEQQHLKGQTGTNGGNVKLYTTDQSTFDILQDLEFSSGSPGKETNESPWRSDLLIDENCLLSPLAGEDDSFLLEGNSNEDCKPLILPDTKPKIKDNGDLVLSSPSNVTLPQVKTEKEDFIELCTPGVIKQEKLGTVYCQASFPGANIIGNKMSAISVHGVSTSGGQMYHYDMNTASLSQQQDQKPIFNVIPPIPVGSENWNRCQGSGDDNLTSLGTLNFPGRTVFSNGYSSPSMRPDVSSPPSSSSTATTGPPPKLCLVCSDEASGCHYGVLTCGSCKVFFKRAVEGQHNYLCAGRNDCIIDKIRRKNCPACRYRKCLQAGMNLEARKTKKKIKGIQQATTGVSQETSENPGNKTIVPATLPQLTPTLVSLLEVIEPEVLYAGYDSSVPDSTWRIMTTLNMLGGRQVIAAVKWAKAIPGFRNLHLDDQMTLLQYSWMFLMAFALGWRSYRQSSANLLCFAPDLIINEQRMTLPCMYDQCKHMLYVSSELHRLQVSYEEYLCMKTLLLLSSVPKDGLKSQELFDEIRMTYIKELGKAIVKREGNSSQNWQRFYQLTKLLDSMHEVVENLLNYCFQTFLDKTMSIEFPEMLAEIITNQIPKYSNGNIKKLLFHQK

Cc1nnc(C)n1/N=C/c1cccn1C
inactive: activity change, negative = inhibition [1] 4.24% | activity change, negative = inhibition [2] 13.1% | activity, negative = inhibition [3] -1.54% | Potency [4] > 20.6 µM

COc1cccc(-c2nnc3sc(-c4ccco4)nn23)c1
inactive: activity change, negative = inhibition [1] -6.59% | activity change, negative = inhibition [2] 7.27% | activity, negative = inhibition [3] -1.01% | Potency [4] > 20.6 µM

CCN(CC)CCCN1C(=O)C(=O)/C(=C(/O)c2ccc(OC)cc2)C1c1ccco1 (stereo not given)
inactive: activity change, negative = inhibition [1] 9.88% | activity change, negative = inhibition [2] -12.1% | activity, negative = inhibition [3] 10.8% | Potency [4] > 20.6 µM

CCCCn1c(-c2ccc(Cl)cc2)nc2c(=O)n(C)c(=O)[nH]c21
inactive: activity change, negative = inhibition [1] 22.6% | activity change, negative = inhibition [2] -14.1% | activity, negative = inhibition [3] 27.6% | Potency [4] > 20.6 µM

COc1ccc(/C(O)=C2\C(=O)C(=O)N(CCN(C)C)C2c2cccc(OC)c2OC)cc1Cl (stereo not given)
inactive: activity change, negative = inhibition [1] -2.56% | activity change, negative = inhibition [2] 11.9% | activity, negative = inhibition [3] 8.3% | Potency [4] > 20.6 µM

CN(C)C(=O)COn1c(SCC(=O)N(C)C)nc2ccccc2c1=O
inactive: activity change, negative = inhibition [1] 6.36% | activity change, negative = inhibition [2] 14.2% | activity, negative = inhibition [3] 2.27% | Potency [4] > 20.6 µM

Cc1cccn2c(=O)c3cc(C#N)c(=N)n(Cc4ccncc4)c3nc12
inactive: activity change, negative = inhibition [1] 6.9% | activity change, negative = inhibition [2] -26.5% | activity, negative = inhibition [3] -5.05% | Potency [4] > 20.6 µM

COc1ccc(N2C(=O)CC(N(Cc3ccc(S(N)(=O)=O)cc3)C(C)=O)C2=O)cc1 (stereo not given)
inactive: activity change, negative = inhibition [1] 5.04% | activity change, negative = inhibition [2] -2.46% | activity, negative = inhibition [3] 2.66% | Potency [4] > 20.6 µM

Cc1ccc(Cn2ncc3c(N4CCOCC4)ncnc32)cc1
inactive: activity change, negative = inhibition [1] -2.95% | activity change, negative = inhibition [2] 19.3% | activity, negative = inhibition [3] 3.94% | Potency [4] > 20.6 µM

O=C(c1ccc(=O)oc1)N1CCN(c2ccc(F)cc2)CC1
inactive: activity change, negative = inhibition [1] 2.08% | activity change, negative = inhibition [2] -11.6% | activity, negative = inhibition [3] -4.16% | Potency [4] > 20.6 µM

CC(C)(C#N)C(C)(C)c1nn[nH]n1
inactive: activity change, negative = inhibition [1] 6.02% | activity change, negative = inhibition [2] 0.881% | activity, negative = inhibition [3] 8.72% | Potency [4] > 20.6 µM

CCn1cc(/C=N/O)c(C)n1
inactive: activity change, negative = inhibition [1] -0.439% | activity change, negative = inhibition [2] -4.37% | activity, negative = inhibition [3] 14% | Potency [4] > 20.6 µM

CCCOc1ccc(CSC(CC(=O)O)C(=O)O)cc1 (stereo not given)
inactive: activity change, negative = inhibition [1] 4.79% | activity change, negative = inhibition [2] 13.3% | activity, negative = inhibition [3] 6.22% | Potency [4] > 20.6 µM

COC(=O)Cn1cc(C(=O)OC)cc(Br)c1=O
inactive: activity change, negative = inhibition [1] 8.29% | activity change, negative = inhibition [2] 0.926% | activity, negative = inhibition [3] -0.311% | Potency [4] > 20.6 µM

CC1(C)CC(N(Cc2ccco2)C(=O)Cc2ccccc2)CCO1 (stereo not given)
inactive: activity change, negative = inhibition [1] -1.99% | activity change, negative = inhibition [2] -3.12% | activity, negative = inhibition [3] 9.62% | Potency [4] > 20.6 µM

Cc1nc2n[nH]c(N)c2c2c1COC(C)(C)C2
inactive: activity change, negative = inhibition [1] 3.75% | activity change, negative = inhibition [2] -4.48% | activity, negative = inhibition [3] 3.57% | Potency [4] > 20.6 µM

Cc1cc(=O)oc(C)c1C(=O)N[C@@H]1CCCCNC1=O
inactive: activity change, negative = inhibition [1] 9.85% | activity change, negative = inhibition [2] 9.68% | activity, negative = inhibition [3] 9.42% | Potency [4] > 20.6 µM

COC(=O)C(NC(C)=O)(Nc1ccccc1)C(=O)OC
inactive: activity change, negative = inhibition [1] 2.11% | activity change, negative = inhibition [2] -1.66% | activity, negative = inhibition [3] 13.2% | Potency [4] > 20.6 µM

O=C(O)CCc1nn2cc(-c3ccccc3)nc2[nH]c1=O
inactive: activity change, negative = inhibition [1] 6.39% | activity change, negative = inhibition [2] -22.2% | activity, negative = inhibition [3] 10.5% | Potency [4] > 20.6 µM

Cn1c(=O)c2c(nc(NCc3ccc4c(c3)OCO4)n2Cc2ccccc2F)n(C)c1=O
inactive: activity change, negative = inhibition [1] -24.1% | activity change, negative = inhibition [2] -14% | activity, negative = inhibition [3] -25.4% | Potency [4] > 20.6 µM

COC(=O)CN1C2(C#N)CCCCC2CC2CCCCC21C#N (stereo not given)
inactive: activity change, negative = inhibition [1] 2.79% | activity change, negative = inhibition [2] -12.3% | activity, negative = inhibition [3] 13% | Potency [4] > 20.6 µM

CSc1nc(Oc2ccc(=O)[nH]n2)nc(N(C)C)n1
inactive: activity change, negative = inhibition [1] 0.488% | activity change, negative = inhibition [2] -5.44% | activity, negative = inhibition [3] 3.84% | Potency [4] > 20.6 µM

CSc1nc(N)nc(SCC(=O)OC(C)C)c1C#N
inactive: activity change, negative = inhibition [1] -15.6% | activity change, negative = inhibition [2] 6.28% | activity, negative = inhibition [3] -5.26% | Potency [4] > 20.6 µM

O=C(NCc1ccccc1)/C(=N\O)c1ccccc1
inactive: activity change, negative = inhibition [1] -2.22% | activity change, negative = inhibition [2] 12.4% | activity, negative = inhibition [3] 3.38% | Potency [4] > 20.6 µM

CC(=O)c1cc(C#N)c(SCC(=O)C(C)(C)C)nc1C
inactive: activity change, negative = inhibition [1] -4.83% | activity change, negative = inhibition [2] -23.2% | activity, negative = inhibition [3] 12.6% | Potency [4] > 20.6 µM

CCOc1ccc(C2C(C(=O)c3ccc(C)o3)=C(O)C(=O)N2CCCN(CC)CC)cc1 (stereo not given)
inactive: activity change, negative = inhibition [1] -5.84% | activity change, negative = inhibition [2] 12.8% | activity, negative = inhibition [3] 6.24% | Potency [4] > 20.6 µM

Cc1cccc(COc2ccc(/C(O)=C3\C(=O)C(=O)N(CCN(C)C)C3c3ccncc3)cc2)c1 (stereo not given)
inactive: activity change, negative = inhibition [1] 4.68% | activity change, negative = inhibition [2] 13.1% | activity, negative = inhibition [3] 2.96% | Potency [4] > 20.6 µM

CC(=O)Nc1ccc(OC(=O)CC2SC(=O)NC2=O)cc1 (stereo not given)
inactive: activity change, negative = inhibition [1] 6.63% | activity change, negative = inhibition [2] 11.3% | activity, negative = inhibition [3] 5.85% | Potency [4] > 20.6 µM

C=CCOc1nc2c(c(=O)n(C)c(=O)n2C)n1Cc1ccccc1Cl
inactive: activity change, negative = inhibition [1] -0.647% | activity change, negative = inhibition [2] -10.1% | activity, negative = inhibition [3] -0.000949% | Potency [4] > 20.6 µM

CCCCOc1ccc(C(=O)Nn2cnnc2)cc1
inactive: activity change, negative = inhibition [1] 15.5% | activity change, negative = inhibition [2] 4.61% | activity, negative = inhibition [3] 8.41% | Potency [4] > 20.6 µM
